Whole data set: some 81,000 sequences, median “one-hybrid fitness for binding NBS DNA” near -0.1, cut for the highest 2% near 0.36. This excerpt belongs to a sample that is enriched for the highest values.
B1: Caulobacter ParB omega fusion; a variant is named by its letters at X, in order, B8GW30 (parent)
chain: MESVVVGEPGMSEGRRGLGRGLSALLGEVDAAPAQAPGEQLGGSREAPIEILQRNPDQPRRTFREEDLEDLSNSIREKGVLQPILVRPSPDTAGEYQIVAGERAWRAAQRAGLKTVPIMVRELDDLAVLEIGIIENVQRADLNVLEEALSYKVLMEKFERTQENIAQTIGKSXSHVANXMRLLXLPDEVQSYLVSGELTAXHARAIAAAADPVALAKQIIEGGLSVRETEALARKAPNLSAGKSKGGRPPRVKDTDTQALESDLSSVLGLDVSIDHRGSTGTLTITYATLEQLDDLCNRLTRGI

Variants of: B1
Test: one-hybrid fitness for binding NBS DNA (the Noc-binding site; scaled: cognate 1, non-cognate 0); higher = stronger binding
Conditions: with NBS DNA site
Method in brief: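 Values were rescaled so that cognate is 1 and non-cognate is 0. Each is a fitness, the log change in a variant's read ratio to wild type from Illumina reads of plasmids before and after selection, with three replicate libraries pooled and variants under 10 reads dropped. Selection of the Caulobacter ParB libraries, four specificity codons randomised, used E. coli USO with a HIS3 reporter, site 19 bp from the promoter, on M9-minus-histidine with 0.1 mM IPTG and 5 mM 3-AT for 48 hours at 37°C.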

Variant | one-hybrid fitness for binding NBS DNA
QQQT | 0.449
QQGD | ≤ 0.2
QQHT | 0.535
SAFG | ≤ 0.2
IKRQ | ≤ 0.2
STKR | 0.254
FDSL | ≤ 0.2
VKGK | ≤ 0.2
DTSI | ≤ 0.2
QQSP | ≤ 0.2
QQCS | 0.356
QQCT | 0.528
QQSD | ≤ 0.2
QQCN | ≤ 0.2
QQST | 0.516
QYLD | ≤ 0.2
QYFY | ≤ 0.2
QYKE | 0.213
QYVY | ≤ 0.2
QYLT | 0.383
QYLN | ≤ 0.2
QYGY | ≤ 0.2
QYDY | ≤ 0.2
QYKY | 0.479
QYRY | 0.486
QYKN | 0.366

Variant | one-hybrid fitness for binding NBS DNA
QYKL | 0.246
VANF | ≤ 0.2
NCLY | ≤ 0.2
QFRV | ≤ 0.2
SHNY | ≤ 0.2
QQPF | ≤ 0.2
TSAQ | ≤ 0.2
HDDG | ≤ 0.2
CDFR | ≤ 0.2
SYFG | ≤ 0.2
LSYG | ≤ 0.2
QYWY | ≤ 0.2
QYPM | ≤ 0.2
QYKM | 0.369
QYKH | 0.569
QYCY | ≤ 0.2
QYCG | ≤ 0.2
QYCT | 0.419
QYLM | ≤ 0.2
QYKG | 0.294
QYWT | 0.378
QYKF | 0.229
QYWN | ≤ 0.2
LVLD | ≤ 0.2
GKTG | ≤ 0.2
TVSI | ≤ 0.2

Variant | one-hybrid fitness for binding NBS DNA
MEAE | ≤ 0.2
YPFW | ≤ 0.2
SPYH | ≤ 0.2
HDPT | ≤ 0.2
NGHF | ≤ 0.2
GEAN | ≤ 0.2
SSSE | ≤ 0.2
QYSH | ≤ 0.2
QYHC | ≤ 0.2
QYVT | 0.363
QYSS | 0.357
QYHQ | ≤ 0.2
QYHT | 0.417
QYKT | 0.722
QYST | 0.413
QYKK | 0.398
QYYK | ≤ 0.2
QYRK | 0.36
QYPT | 0.255
VTAR | ≤ 0.2
SYLG | ≤ 0.2
HAQP | ≤ 0.2
GPML | ≤ 0.2
SDVP | ≤ 0.2
IIPF | ≤ 0.2

Source: a collection of fitness landscapes (doi:10.1016/j.celrep.2020.107928)
